Test results from publication PMC4336329 (PLoS ONE, 2015).
In all, about 310,000 compounds went through this assay and about 14,000 (4.5%) showed an effect of 50% or more. The effect is printed as a negative number. The list comes from a sample in which strong results are over-represented; it also holds similar structures and randomly drawn compounds.

These compounds were tested against human ether-à-go-go-related gene (hERG) potassium channel (human, UniProt Q12809) (assay: primary screen, population patch clamp on CHO cells stably expressing hERG; higher = less effect of the substance).
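Note: peak tail current of the secondary pulse compared with the same well before compound.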

Chain of human ether-à-go-go-related gene (hERG) potassium channel (Q12809 whole entry, looked up): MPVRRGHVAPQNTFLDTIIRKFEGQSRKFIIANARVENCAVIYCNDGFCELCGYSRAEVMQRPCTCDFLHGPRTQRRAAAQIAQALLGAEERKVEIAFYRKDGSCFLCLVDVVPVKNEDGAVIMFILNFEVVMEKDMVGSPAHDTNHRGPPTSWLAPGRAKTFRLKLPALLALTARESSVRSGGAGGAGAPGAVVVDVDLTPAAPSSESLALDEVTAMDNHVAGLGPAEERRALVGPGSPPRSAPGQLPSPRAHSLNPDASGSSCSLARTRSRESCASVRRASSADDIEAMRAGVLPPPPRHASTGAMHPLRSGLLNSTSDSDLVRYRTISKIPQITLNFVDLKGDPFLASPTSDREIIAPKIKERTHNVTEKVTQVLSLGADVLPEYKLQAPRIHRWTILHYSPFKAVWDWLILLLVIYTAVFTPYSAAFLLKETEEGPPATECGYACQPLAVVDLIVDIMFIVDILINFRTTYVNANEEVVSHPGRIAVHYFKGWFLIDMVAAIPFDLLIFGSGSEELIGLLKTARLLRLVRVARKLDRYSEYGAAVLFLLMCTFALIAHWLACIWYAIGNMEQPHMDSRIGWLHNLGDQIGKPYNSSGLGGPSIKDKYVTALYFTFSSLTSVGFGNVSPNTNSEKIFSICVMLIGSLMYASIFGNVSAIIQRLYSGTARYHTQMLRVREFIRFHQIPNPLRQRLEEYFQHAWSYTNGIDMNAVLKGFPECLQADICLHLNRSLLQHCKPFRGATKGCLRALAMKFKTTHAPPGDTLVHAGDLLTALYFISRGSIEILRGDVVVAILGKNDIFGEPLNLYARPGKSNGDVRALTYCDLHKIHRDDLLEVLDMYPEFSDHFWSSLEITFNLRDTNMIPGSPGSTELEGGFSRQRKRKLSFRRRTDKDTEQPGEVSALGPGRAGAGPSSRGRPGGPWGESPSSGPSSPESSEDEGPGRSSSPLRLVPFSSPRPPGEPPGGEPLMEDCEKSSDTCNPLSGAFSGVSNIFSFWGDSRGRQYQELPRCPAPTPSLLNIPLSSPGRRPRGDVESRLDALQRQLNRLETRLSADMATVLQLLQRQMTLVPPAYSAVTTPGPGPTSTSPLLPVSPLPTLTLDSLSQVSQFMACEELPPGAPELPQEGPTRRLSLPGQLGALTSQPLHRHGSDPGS

Row | SMILES | hERG current change (%, negative = inhibition) at 10uM [%]
1 | COCCn1nnnc1CN1CCC(NC(=O)Nc2cccc(OC)c2)CC1 | 8.3
2 | Cc1ccc(S(=O)(=O)N2CCOCC2)cc1NC(=O)CSc1nnc2cc(C)c3ccccc3n12 | -61.8
3 | N#C/C(=C\c1cccnc1)c1ccc([N+](=O)[O-])cc1 | -56.3
4 | CCc1cc(C(=O)OC)c(NC(=O)CN2CCN(C(=O)C3CCCO3)CC2)s1 (stereo not shown) | -47.2
5 | O=C(/C=C/c1ccccc1)N1CCCN(C(=O)/C=C/c2ccccc2)CC1 | -68.5
6 | Fc1ccc2nc(C3CCCCN3Cc3nc(CC4CC4)no3)[nH]c2c1 (stereo not shown) | 0.821
7 | Cc1cccc(CN2CCN(c3nc4nonc4nc3NC3CC3)CC2)c1 | -4.44
8 | O=C(O)C(Cc1ccccc1)N1C(=O)/C(=C/c2ccccc2)SC1=S (stereo not shown) | -0.221
9 | CCOC(=O)C1=C(N)Oc2cc(O)ccc2C1c1cccc([N+](=O)[O-])c1 (stereo not shown) | -11.3
10 | C=C(c1ccccc1)P(=O)(O)O | 17.8
11 | CCOc1ccccc1NC(=O)c1ccc(Cl)c(NC(=O)CC(c2ccccc2)c2ccccc2)c1 | 2.16
12 | O=C(Nc1ccccc1C(=O)NC1CC1)c1ccccc1 | 12.9
13 | CC(=O)c1cccc(OCC(O)CNCCc2ccc(Cl)cc2)c1 (stereo not shown) | -49
14 | CCOc1ccc(NC(=O)NCc2ccc3c(c2)OCO3)cc1 | 9.08
15 | Cc1ccc(CN2C(=O)c3ccccc3Sc3ccc(C(=O)NCCN4CCOCC4)cc32)cc1 | -15.2
16 | CCSc1nnc(NC(=O)CSc2nccn2-c2cc(C)cc(C)c2)s1 | -2.92
17 | Oc1c(Cl)cc(Cl)cc1/C=N/c1nccs1 | -11.8
18 | CN1CCN(c2ccc(NC(=O)c3cc4ccccc4o3)cc2)CC1 | -72.3
19 | CN1CCN(c2ccc(Cl)cc2NC(=O)c2ccc(S(=O)(=O)N(C)C)cc2)CC1 | 1.58
20 | CCCCn1c(SCn2nnc3ccccc3c2=O)nc2cc(S(N)(=O)=O)ccc21 | -34.5
21 | CC1CN(CC(=O)NN=C(c2ccccc2)c2ccccc2)CC(C)O1 (stereo not shown) | 12.8
22 | CC(C)CN(C(=O)COC(=O)Cc1ccc(Cl)cc1)c1c(N)n(Cc2ccccc2)c(=O)[nH]c1=O | 5.02
23 | CN1C(=O)NC(c2ccc(O)cc2)C2=C1CN(c1cccc3ccccc13)C2=O (stereo not shown) | -11.8
24 | Nc1scc[n+]1Cc1cccc2cccnc12.[Br-] | -12.3
25 | CCN(CC(=O)Nc1ccc(OC(F)F)cc1)C1CCCCC1 | -73.5

Row | SMILES | hERG current change (%, negative = inhibition) at 10uM [%]
26 | O=C(NCc1ccco1)c1ccc(Cl)c(S(=O)(=O)N2CCCC2)c1 | -9.61
27 | O=C(CN1CCCCCCC1)N/N=C/c1ccc([N+](=O)[O-])o1 | -52.1
28 | Cc1ccc(OCC(=O)O/N=C(\N)Cc2ccc([N+](=O)[O-])cc2)cc1C | -32.7
29 | Cn1cc(C(=O)N2CCCCC2)c2ccccc21 | 4.66
30 | O=C(NCCCCc1ccccc1)C12CN(Cc3ccccc3)CC1C(c1cccc([N+](=O)[O-])c1)=NO2 (stereo not shown) | -6.27
31 | COc1ccccc1C(=O)NCCC(=O)OCC(=O)Nc1ccc(S(N)(=O)=O)cc1 | -2.51
32 | CCCCn1c(=N)n(CC(O)c2ccccc2)c2ccccc21.Cl (stereo not shown) | -64.9
33 | COc1ccc(CCNC(=O)c2ccc(N3CCCC3=O)cc2)cc1OC | 15.3
34 | O=C(Cc1c(F)cccc1Cl)NCCCn1ccnc1 | -24.6
35 | Cc1ccc(-c2csc(NC(=O)c3ccno3)n2)cc1 | 2.72
36 | COCCn1c(SCC(=O)c2ccccc2)nc2ccccc2c1=O | -12.4
37 | CCOc1ccc(CNC(=O)CCS(=O)(=O)Cc2cccc(Cl)c2)cc1OC | -12.1
38 | O=P(O)(CCc1ccccn1)CN1CCCCC1 | -67.6
39 | N/C(=N\c1nc2ccccc2o1)NC(=O)c1ccc(Cl)cc1 | 35.6
40 | CCOC(=O)c1nn(-c2ccc(C)cc2)c(=O)cc1OCC(=O)Nc1cccc(OC)c1 | 1.6
41 | Cc1n[nH]c(=O)c2c(NC(=O)CSc3cc(Cl)ccc3Cl)oc(C)c12 | -10.9
42 | COC(=O)Cc1ccc(NC(=S)NCc2ccc(OC)cc2)cc1 | -18.2
43 | O=c1c2ccccc2nc(-c2ccoc2)n1CCc1ccccc1 | -3.87
44 | CSc1cc(C)[nH]c(=O)n1 | 7.05
45 | Cc1cccc(OCC(O)Cn2c(=N)n(Cc3ccccc3)c3ccccc32)c1.Cl (stereo not shown) | -71
46 | Cc1ccc2nc(CSc3nnc(-c4ccco4)n3-c3ccccc3)cc(=O)n2c1 | -21.1
47 | CC(C)c1ccc(-c2c(NCCc3ccccc3)c(=O)c2=O)cc1 | 22.1
48 | Cl.Clc1cccc(CN2C3=NCCCN3c3ccccc32)c1 | -75.4
49 | CCCN1CCC(=O)N([C@H](COc2ccccc2)c2ccccc2)CC1 | -78.2
